Sampled rows, rich in hits. Any-hit rate of the full collection: about 6.8%.
KB-V1 cytotox = kills drug-selected multidrug resistant KB-V1 cells. KB-V1 MDR cells viability, CellTiter-Glo, 72 h. Potency, µM (titrated, usually from 46.1 µM), most hits filed as cytotoxic. 400,000 tested, 3.4% active; note: % is set by controls: 0 for no effect and ±100 for the full control effect; nearly all actives have a fitted effect of over 60% in size
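KB-V1 cells (P-gp-expressing MDR subline of KB-3-1) in phenol-red-free DMEM with 10% FBS were exposed to library compounds over a concentration series for 72 h at 37 degrees C. Viability read by CellTiter-Glo luminescence; concentration-effect curves fitted after normalization.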
KB-3-1 cytotox = KB-3-1 parental cell cytotoxicity; KB-3-1 viability, CellTiter-Glo ATP luminescence, 72 h; Potency, µM (titrated, usually from 46.1 µM), actives largely listed as cytotoxic; AID 1347075; 400,000 tested, 1.4% active; note: % is set by controls: 0 for no effect and ±100 for the full control effect; nearly all actives have a fitted effect of over 60% in size
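Here the drug-naive KB-3-1 line serves as comparator for MDR sub-line selectivity; cells received compound titrations, 72 h at 37 °C, then CellTiter-Glo readout.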
SW480 rerep = DNA re-replication induction in SW480 cells; SW480 DNA re-replication, Hoechst DNA content imaging, 48 h; 340,000 tested, 1.8% active; Potency, µM (highest dose often 46.1 µM), for inactives: top-dose re-replication activation, most hits filed as activators; note: % of control where 0% means no effect; nearly all actives have a fitted effect of over 55% in size
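Hoechst fluorescence of nuclei (405 nm excitation, 500-530 nm emission) measured by plate-scanning imager after 48 hr compound exposure at 37 C; re-replication scored as increased number of nuclei with elevated intensity.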
TSG101-PTAP inh = blocks PTAP/TSG101 interaction to inhibit HIV-1 budding; Q99816; Fluorescence polarization, FITC-PTAP peptide / Tsg101 binding; Potency, µM (titrated, usually from 115 µM), for the others: at the top dose activity change, negative = inhibition, hits mostly inhibitors; 340,000 tested, under 10 active; AID 493005; active = well fitted inhibition curve with a large enough effect in the main read-out, with a control signal flat, not every such curve was filed as active; inconclusive = small, poorly fitted or top-dose-only effect, or effect the other way, or a change in a side signal; inactive = no such curve, though single readings can be large or run the other way; note: % of control where 0% means no effect
Target sequence (Q99816 whole entry, looked up): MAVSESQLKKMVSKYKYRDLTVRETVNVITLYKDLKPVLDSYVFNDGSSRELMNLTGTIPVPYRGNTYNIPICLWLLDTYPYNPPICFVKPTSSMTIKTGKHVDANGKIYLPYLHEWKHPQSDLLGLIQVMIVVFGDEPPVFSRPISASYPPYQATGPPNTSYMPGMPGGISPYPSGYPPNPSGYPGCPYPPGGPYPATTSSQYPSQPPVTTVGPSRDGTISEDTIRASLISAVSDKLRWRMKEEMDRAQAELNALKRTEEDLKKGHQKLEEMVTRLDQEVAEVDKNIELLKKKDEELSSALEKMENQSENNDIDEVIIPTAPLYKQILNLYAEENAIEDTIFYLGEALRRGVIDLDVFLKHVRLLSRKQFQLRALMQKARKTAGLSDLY
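Fluorescence anisotropy tracks displacement of a FITC-tagged PTAP peptide (50 nM) from the Tsg101 binding domain (10 uM), following a 20 min room-temperature incubation at pH 7.5.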
PINK1 expr mod = PINK1 expression modulation. 410,000 tested, 0.2% active. Potency, µM (doses to about 76.6 µM), inactives show at the top dose activation (PINK1 increase), most hits filed as activators. PINK1 immunofluorescence, high-content cytometry, 24 h; active = well fitted activation curve with a large enough effect; inconclusive = small, poorly fitted or top-dose-only effect; cell line not stated here; note: % of control where 0% means no effect; nearly all actives have a fitted effect of over 65% in size
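Stable cell line treated 24 h with compounds at 5 concentrations (CCCP controls), then fixed and immunostained for PINK1 plus nuclear and cell stains; PINK1 immunofluorescence quantified by laser-scanning microplate cytometry.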
MCF10A rereplic = inducers of DNA re-replication in MCF 10A breast cells. MCF 10A DNA re-replication, Hoechst nuclear intensity, 48 h. Potency, µM (titrated, usually from 46.1 µM), for the others: at the top dose activity, positive = re-replication, usual class: activators. 350,000 tested, 2.9% active. AID 624296; note: % of control where 0% means no effect; nearly all actives have a fitted effect of over 50% in size
* marks the source's active call; other numbers are inactive results; i = inactive; ? = inconclusive; . = no result shown; [ ] = dose if it differs, or a comment. Unless noted, calls come from the whole dose curve; as a rule, active = well fitted curve in the direction sought with a large enough effect; inconclusive = small, poorly fitted or top-dose-only effect, or another doubt; inactive = no such curve, though single readings can be large; an effect the other way counts as inactive or inconclusive. Potency is the fitted concentration of half-maximal effect.

SMILES	KB-V1 cytotox	KB-3-1 cytotox	SW480 rerep	TSG101-PTAP inh	PINK1 expr mod	MCF10A rereplic
CCOC(=O)/C(=N\Nc1cccc(C(F)(F)F)c1)N1CCOCC1	i	i	-87%	-4%	5%	-11%
COc1cc(OC)cc(N2C(=O)N(Cc3ccc(C(C)(C)C)cc3)c3ccccc3S2(=O)=O)c1	i	i	.	.	1%	.
O=C(/C(=C\c1ccccc1)c1nc2ccccc2[nH]1)c1ccc(Cl)cc1	?	?	?	0%	-3%	4.1µM*
CCN(CC)C1=NS(=O)(=O)c2cc([N+](=O)[O-])ccc21	?	?	12µM*	-6%	9%	?
Cc1cc(C)cc(C(=O)OCC(=O)Nc2cccc(S(=O)(=O)NC3=NCCCCC3)c2)c1	16µM*	?	?	-8%	1%	-17%
CN(C)c1ccc(/C=C2\CCCc3c2nc2ccccc2c3C(=O)O)cc1	i	i	23%	2%	-1%	18µM*
O=C(c1cccc(S(=O)(=O)N2CCOCC2)c1)N1CCN(c2ccccc2)CC1	18µM*	i	-4%	0%	2%	-1%
Cc1cccc(NC(=O)C2CCCN(S(=O)(=O)c3cccc4nsnc34)C2)c1 (stereo not given)	i	i	?	0%	3%[38.3 µM]	15µM*
CCCc1nnc(NC(=O)c2cc3ccccc3oc2=O)s1	i	i	?	0%	0%	-8%
CCCCCOc1ccc(Br)cc1/C(C)=N/NC1=NCCN1	?	?	3.3µM*	-3%	1%	3.3µM*
Cc1ccc(CSc2ccc3nnc(CCNS(=O)(=O)c4ccc(C)cc4)n3n2)cc1	i	i	.	.	-1%	.
CC[C@]1(O)C[C@H]2CN(CCc3c([nH]c4ccccc34)[C@@](C(=O)OC)(c3cc4c(cc3OC)N(C=O)[C@H]3[C@@](O)(C(=O)OC)[C@H](OC(C)=O)[C@]5(CC)C=CCN6CC[C@]43[C@@H]65)C2)C1	i	0.12µM*	0.3µM*	.	7%	?
CC/C(=C/c1ccccc1OC)c1cc(-c2ccccc2)cc2oc3ccccc3c12	i	i	.	.	.	.
O=C(Nc1ccc(F)cc1F)C(Cc1ccccc1)N1Cc2ccccc2C1=O (stereo not given)	.	.	.	.	7%	.
CCCCNC(=O)C(C#N)c1nc2ccccc2nc1N1CCN(Cc2ccc3c(c2)OCO3)CC1 (stereo not given)	i	i	1%	?	?	?
COc1cc(NC(=O)c2ccccc2)ccc1NC(=O)c1cc2ccccc2o1	i	i	6%	0%	9%	?
C=CCNc1ncnc2c1[nH]c1ccc(Cl)cc12	?	8.2µM*	1%	1%	8%	20%
C#CCNC(=O)C[C@@H]1C[C@@]2(C(=O)OC)CC(C)(C)CC=C2N(Cc2ccco2)C1=O	?	i	.	.	.	.
O=C(NCC1(N2CCOCC2)CCCCC1)c1cccc(S(=O)(=O)N2CCc3ccccc3C2)c1	i	i	6%	0%	-1%	15µM*
CN1CCN(c2nc(-c3ccccn3)nc3ccccc23)CC1	23µM*	i	?	-5%	-3%[38.3 µM]	23%
CC12CCC(C(=O)N/N=C/c3ccc(O)cc3O)(OC1=O)C2(C)C (stereo not given)	?	?	4.6µM*	-7%	-3%	5%
COc1cccc(C2C(C(=O)Nc3ccccc3)=C(C)Nc3nnnn32)c1OC (stereo not given)	.	.	.	.	0%	.
Cc1ccc[n+](C(C)C(=O)Nc2ccc(C)c(C)c2)c1 (stereo not given)	i	i	-27%	-12%	3%	0.23µM*
COc1ccc(C2C=C(c3ccc(C)cc3)Nc3c(C(=O)Nc4ccccc4)cnn32)cc1 (stereo not given)	?	i	.	.	2%	.
CN(Cc1cnc2ccccn12)C(=O)c1cc(NC(=O)c2ccccc2)cc2ncn(C3CCCC3)c12	.	.	.	.	1%	.
SMILES	KB-V1 cytotox	KB-3-1 cytotox	SW480 rerep	TSG101-PTAP inh	PINK1 expr mod	MCF10A rereplic
Cc1cccc(N2CCN(C(=O)COc3ccc4c(c3)CCC4)CC2)c1C	21µM*	?	-72%	-4%	3%	?
COc1cc2c(cc1OC)C(c1cccs1)N(C(=O)C(C)C)CC2 (stereo not given)	14µM*	?	4%	3%	.	1%
COc1ccc(CNC(=O)c2cc3c(=O)n4ccccc4nc3n(Cc3cccnc3)c2=N)cc1	i	i	18%	-4%	18%[38.3 µM]	?
CC(=O)c1c(N2CCCCC2)nc(=S)n(Cc2ccccc2)c1C	i	?	10%	-1%	1%	-182%[0.0737 µM]
O=C(NCCc1ccccc1)C1CCN(Cc2cc3ccccc3n2Cc2ccccc2)CC1	i	i	.	.	-1%	.
CN1CCN(Cc2nnc(-c3ccccc3)o2)CC1	i	i	-19%	0%	0%	0%
Cn1cccc1C(=O)N1CCC2(CCCN(c3cccc(-c4ccccc4)c3)C2)CC1	.	.	.	.	-1%	.
O=C(O)c1ccc(NC2=C/C(=N/S(=O)(=O)c3ccccc3)c3ccccc3C2=O)cc1	?	18µM*	3.3µM*	-1%	-2%	?
Cc1ccc2c(c1)c1c(c(=O)n(Cc3ccccc3)c(=O)n1Cc1cccc(F)c1)n2C	i	i	.	.	0%	.
CCOc1ccc(Cl)cc1S(=O)(=O)N1CCN(c2ccc(C)c(C)c2)CC1	15µM*	i	?	-1%	-1%	8%
Cc1cc(=O)[nH]c(SCC(=O)Nc2nc(-c3ccccc3)cs2)n1	i	i	-6%	2%	-1%	6%
CCC1=Nc2cc(C(=O)NCc3ccco3)ccc2Sc2ccc(Cl)cc21	1.5µM*	1.5µM*	7.9µM*	0%	6%	3.7µM*
CCCN(CCC)C(=O)Cn1c(=O)n(-c2ccc(CC)cc2)c(=O)c2ccc(C(=O)NCCc3ccccc3)cc21	?	i	.	.	?	.
CCOC(=O)N1CCN(/C=C(\C#N)c2nc3ccccc3s2)CC1	23µM*	i	1%	?	4%[38.3 µM]	?
CCOC(=O)N1CCN(C(=O)Nc2ccc3nc(C)sc3c2)CC1	i	i	0%	-4%	0%	-1%
Cc1oc(-c2ccc(Cl)cc2)nc1CN1CCC(C(=O)NCc2ccco2)CC1	9.2µM*	i	?	-6%	0%[38.3 µM]	15%
COc1ccc(OC)c(-c2cc(C3CCN(c4cc(Cl)nc(N)n4)CC3)[nH]n2)c1	3.3µM*	7.3µM*	?	0%	0%	21µM*
Cc1cc(-c2nn(-c3ccccc3)cc2/C=C2\SC(N)=NC2=O)ccc1OC(C)C	16µM*	?	?	9%	2%	4.1µM*
COc1cc(Cl)c(C)cc1NC(=O)CCCN1C(=O)C(c2ccccc2)Oc2cccnc21 (stereo not given)	i	i	.	.	1%	.
Cc1cc(NC(=O)CSc2nnnn2C)n(-c2ccccc2)n1	i	i	4.1µM*	-1%	0%	6.5µM*
CC1CC(C(F)F)n2nc(C(=O)Nc3sc4c(c3C#N)CCC(C(C)(C)C)C4)nc2N1 (stereo not given)	?	16µM*	6%[9.22 µM]	-1%	5%	?

Compound activity from PubChem.
